tim10-1 inh = growth inhibitors of tim10-1 mutant yeast; 2.2% of 330,000 active; inhibition, % at 20 µM; S. cerevisiae tim10-1 ts strain growth, BacTiter-Glo, 24 h; AID 463190;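 active = inhibition of at least 40%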;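 also: mutant grown at 25 °C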
tim23-1 inh = growth inhibitors of tim23-1 mutant yeast; 1.3% of 330,000 active; S. cerevisiae tim23-1 growth, BacTiter-Glo luminescence, 24 h; inhibition, % at 20 µM; AID 463212;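 active = growth inhibition of the mutant yeast at or above 50%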;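 also: temperature-sensitive mutant grown at 25 °C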
SKKanGAS inh = SKKanGAS growth inhibition | inhibition, % at 7.5 µM | 1.3% of 300,000 active | S. pyogenes SKKanGAS, kanamycin growth, BacTiter-Glo, 6 h | AID 1662;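 active = mean replicate score, as percent of positive control median, at least 50; inconclusive = mean below 50 but one replicate at or above 50; inactive = mean and every replicate below 50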;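 also: strain carries kanamycin resistance gene driven by streptokinase promoter and grows in 40 µg/ml kanamycin; loss of luminescence reflects streptokinase promoter inhibition or plain growth inhibition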
EBI2 block = EBI2 (human) antagonism. inhibition, % at 5 µM. AID 651636. P32249. 0.81% of 360,000 active. EBI2 beta-arrestin recruitment, luminescence, 7a,25-OHC stimulated; in the data active = inhibition above about 38%;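 also: enzyme fragment complementation signal reports receptor beta-arrestin coupling in cells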
Target sequence (P32249 whole entry, looked up, the tested form may be a part): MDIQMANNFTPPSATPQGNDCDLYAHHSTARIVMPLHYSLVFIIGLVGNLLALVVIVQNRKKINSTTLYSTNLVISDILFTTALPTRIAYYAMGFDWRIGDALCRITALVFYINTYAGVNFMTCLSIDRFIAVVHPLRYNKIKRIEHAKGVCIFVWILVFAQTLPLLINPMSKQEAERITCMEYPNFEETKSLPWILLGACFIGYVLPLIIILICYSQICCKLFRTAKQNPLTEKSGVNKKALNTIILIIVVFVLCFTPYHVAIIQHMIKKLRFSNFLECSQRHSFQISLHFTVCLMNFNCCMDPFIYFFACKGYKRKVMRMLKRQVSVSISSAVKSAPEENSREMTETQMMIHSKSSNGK
TIM10 inh = growth inhibitors of TIM10 yeast strain; S. cerevisiae TIM10 strain growth, BacTiter-Glo luminescence, 24 h; inhibition, % at 10 µM; 1.4% of 330,000 active; AID 463195;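 active = inhibition of 40% or more at the single tested concentration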;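 also: wild-type TIM10 isogenic control strain grown at permissive 25 °C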
PfHsp90 yeast 2 = growth inhibition of yeast expressing Plasmodium Hsp90; 0.32% of 310,000 active; AID 504621; inhibition, % at 9.4 µM; S. cerevisiae expressing PfHsp90, BacTiter-Glo ATP, 48 h; yeast lacking PDR1 and PDR3 efflux regulators;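 active = every replicate shows inhibition above about 80%, whatever the replicate mean, limit read from the data; inconclusive = mean inhibition reaches the set limit but some replicate falls short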
tim10-1 confirm = confirmation of tim10-1 mutant yeast growth inhibitors; shares compounds with tim10-1 inh; S. cerevisiae tim10-1 ts strain growth, BacTiter-Glo, 24 h; inhibition, % at 20 µM; 56% of 7,400 active; AID 463213;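 active = inhibition of yeast growth at or above a set limit in either of two repeat tests at 20 µM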;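 also: tim10-1 mutant grown at permissive 25 °C to find synthetic lethal compounds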
tim10 confirm = confirmation of TIM10 yeast growth inhibitors; shares compounds with TIM10 inh; S. cerevisiae tim10 strain growth, BacTiter-Glo luminescence, 24 h; inhibition, % at 10 µM; 63% of 4,600 active; AID 463215;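 active = inhibition of yeast growth at or above a set limit in either of two replicates at 10 µM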; also: this counterscreen used the strain with wild-type TIM10
A number is an active result; - = inactive; ? = inconclusive; . = no result given. Sampled rows, rich in hits. Any-hit rate of the full collection: about 4.7%.

SMILES	tim10-1 inh	tim23-1 inh	SKKanGAS inh	EBI2 block	TIM10 inh	PfHsp90 yeast 2	tim10-1 confirm	tim10 confirm
O=C1c2ccccc2C(=O)c2c1ccc1c(=O)n(C3CCCCC3)[nH]c21	50	-	?	-	50	-	39	54
Cc1cccc(OCC(=O)Nc2ccccc2N2CCCC2)c1C	-	-	-	-	-	.	.	.
CCCC(=O)Nc1ccc(-c2nc3cc(C)ccc3o2)cc1	44	-	-	-	55	-	32	52
CC(C)CC(=O)NC(=S)Nc1ccc(Cl)cn1	43	-	-	-	47	-	38	40
Cc1ccc(NC(=O)c2ccc([N+](=O)[O-])o2)cc1C	-	-	-	-	-	-	.	.
CCCN1C(=O)/C(=C/c2ccncc2)SC1=S	45	-	-	-	53	-	-	-
C/C=C/C=C/[C@H]1Cc2cc(O)cc(O)c2O1	-	-	-	.	-	.	.	.
COc1cccc2[nH]c(C(=O)NCc3ccccc3)cc12	-	-	-	-	-	-	.	.
COC(=O)Cc1ccc(NC(=S)N2CCN(c3ccc(F)cc3)CC2)cc1	.	.	-	-	.	-	.	.
O=C(COC(=O)/C=C/c1cccc(C(F)(F)F)c1)NC(=O)NCc1ccco1	-	-	.	-	-	-	.	.
COc1ccc2cc3cc(C(=O)NCCCN4CCOCC4)oc3nc2c1	58	-	-	-	79	-	67	81
OCCCc1nc2ccccc2n1CCOc1ccccc1	-	-	-	-	-	-	.	.
CC(C)c1ccc(/C=C/C(=O)n2nnc3ccccc32)cc1	55	-	-	-	50	-	52	48
CN(Cc1ccccc1)C(=O)COC(=O)c1ccc(Br)o1	-	-	.	-	-	-	.	.
COC(=O)c1ccc(/C=N/NC(=O)C2CC(=O)N(c3ccc(OC)cc3)C2)cc1 (configuration not stated)	-	-	-	-	-	-	.	.
Fc1ccccc1CNC(=S)Nc1cccc(C(F)(F)F)c1	47	-	-	-	43	-	46	-
C=CCn1c(CCc2cc(C(C)(C)C)c(O)c(C(C)(C)C)c2)n[nH]c1=S	50	-	-	-	42	-	-	40
O=C(NCCOc1ccccc1)C1Nc2ccc(C(F)(F)F)cc2C2c3ccccc3CC12 (configuration not stated)	-	-	-	-	-	-	.	.
COc1ccccc1N1CCN(C(=O)/C=C/c2c(Cl)nc3ccccn23)CC1	59	-	69	-	42	-	51	36
O=C(CCl)c1ccc2c(c1)CCN2C(=O)C1CCCCC1	62	-	-	-	76	.	36	65
CNc1ccc(/C=C2\CSc3ccccc3C2=O)cc1[N+](=O)[O-]	45	-	-	-	46	.	40	-
O=C(NN1C(=O)/C(=C/c2cccnc2)SC1=S)C(c1ccccc1)c1ccccc1	49	-	-	-	42	.	41	-
CC(=O)c1ccc(NC(=S)NC2CCCC(C)C2C)cc1 (configuration not stated)	45	-	-	-	47	-	43	36
CCOC(=O)C(C)Sc1ncc(-c2ccccc2)cn1 (configuration not stated)	-	-	-	-	-	-	.	.
Cc1cc(C(F)F)n2nc(C(=O)Nc3sc4c(c3C#N)CCC(C)C4)nc2n1 (configuration not stated)	57	-	-	-	42	.	48	42
SMILES	tim10-1 inh	tim23-1 inh	SKKanGAS inh	EBI2 block	TIM10 inh	PfHsp90 yeast 2	tim10-1 confirm	tim10 confirm
Cc1cc(N(C)Cc2ccccc2)nc2cc(O)ccc12	-	-	-	-	-	-	.	.
CCC(C)(C)NC(=O)C(c1ccccn1)N(C(=O)c1csnn1)c1ccc(C)cc1 (configuration not stated)	-	-	-	-	-	-	.	.
O=c1oc2ccccc2c(O)c1/C=C1\C=Nc2ccccc21	65	-	-	-	69	-	72	-
CC(=O)Nc1ccc(S(=O)(=O)NCC(=O)OCC(=O)NCCc2ccccc2)cc1	.	.	.	-	.	.	.	.
O=C(NCCC1=CCCCC1)c1cnccn1	-	-	-	-	-	-	.	.
CCn1nc(C)c(CNC(=O)CCc2nnc(-c3ccc(C(C)=O)s3)o2)c1C	-	-	-	-	-	-	.	.
CCOC(=O)C1CCCN(C(=O)c2cccc(N3C(=O)c4ccccc4C3=O)c2)C1 (configuration not stated)	-	-	.	-	-	.	.	.
O=C(NC1CCCCC1)C(c1cccnc1)N(C(=O)CCl)c1ccc(F)cc1 (configuration not stated)	.	.	-	-	.	-	.	.
CCC1CCCCN1S(=O)(=O)c1ccc2c(c1)CCN2C(=O)C1CCC1 (configuration not stated)	55	-	-	-	56	-	45	50
O=S(=O)(NCCSCc1c(Cl)cccc1Cl)c1ccc2c(c1)OCCO2	53	-	?	-	50	-	45	35
CC(O)(c1ccc(F)c(F)c1)c1nc(-c2ccoc2)cs1 (configuration not stated)	.	.	.	-	.	.	.	.
CC(=O)Nc1ccc(NC(=O)C(C)Oc2ccc(Cl)cc2Cl)cc1 (configuration not stated)	-	-	-	-	-	-	.	.
S=c1nc(C2CC2)n(-c2ccccc2)[nH]1	-	-	-	-	-	-	.	.
COc1ccc2nc3oc(C(=O)NC4CCN(Cc5ccccc5)CC4)cc3cc2c1	52	-	.	-	74	-	50	44
CCN(CC)C(=O)Cn1c(=O)c2ccccc2n2c(=S)sc(-c3cccc(C)c3)c12	-	-	-	-	-	-	.	.
CN1OC[C@@H]2CN(C(=S)NCCc3ccccc3)[C@H](c3ccc(-n4ccnc4)cc3)C[C@@H]21	.	.	.	-	.	.	.	.
COc1ccccc1N1CCN(S(=O)(=O)c2ccc(Cl)s2)CC1	-	-	-	-	-	-	.	.
Cc1cc(C)c2nc3nc(C)c(C)cc3c(N)c2c1	62	-	-	-	81	-	71	81
O=C(NC(=S)Nc1cccnc1)c1cccc(Cl)c1	.	.	.	-	.	.	.	.
Cc1c(C(=O)N2CCC(C(N)=O)CC2)oc2ccc(Br)cc12	-	-	-	-	-	.	.	.
COc1cccc(-c2nn(C)c3sc(C(=O)N4CCN(c5ccccn5)CC4)cc23)c1	43	-	-	-	41	-	32	-
CC(=O)Oc1c(-c2ccco2)oc2ccccc2c1=O	53	-	-	-	62	-	49	61
